Laboratory results from PubChem BioAssay AID623992 (NMMLSC, 2012).
Measured potencies and affinities stand elsewhere. Unmarked numbers belong to inactive results. Activity calls are given as the source filed them.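 How the source made its calls: active means compounds whose fitted half-maximal effective concentration for blocking dye efflux is below 100 µM; inactive means the rest.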

target: Benomyl/methotrexate resistance protein (Candida albicans) (UniProt P28873); experiment: CaMdr1 efflux pump inhibitor potency, dose response, singleplex, Cherry Pick2 set (AID 623992); settings: S. cerevisiae AD/CaMDR1, Nile Red efflux, flow cytometry; series mostly up to 100 µM; efflux inhibition response: at the top concentration
Sequence (P28873 whole entry, looked up): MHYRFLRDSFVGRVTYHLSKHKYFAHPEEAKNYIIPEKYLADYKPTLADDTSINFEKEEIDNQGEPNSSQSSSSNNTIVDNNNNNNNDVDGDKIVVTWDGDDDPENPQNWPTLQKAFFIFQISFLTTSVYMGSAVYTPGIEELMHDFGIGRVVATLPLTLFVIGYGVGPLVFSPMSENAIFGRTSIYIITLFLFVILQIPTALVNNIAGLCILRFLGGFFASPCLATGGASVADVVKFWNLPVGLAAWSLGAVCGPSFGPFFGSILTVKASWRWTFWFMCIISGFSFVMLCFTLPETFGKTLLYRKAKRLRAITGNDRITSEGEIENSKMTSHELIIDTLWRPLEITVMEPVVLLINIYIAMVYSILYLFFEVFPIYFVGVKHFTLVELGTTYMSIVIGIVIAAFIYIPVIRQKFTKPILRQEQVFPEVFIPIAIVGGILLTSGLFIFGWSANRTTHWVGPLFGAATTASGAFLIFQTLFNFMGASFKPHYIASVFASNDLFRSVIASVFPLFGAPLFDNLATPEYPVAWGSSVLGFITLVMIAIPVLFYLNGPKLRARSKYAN

| SMILES | efflux inhibition response [%] | outcome |
| --- | --- | --- |
| Cc1ccc(CNC(=O)C2CCC(CNc3nc(=S)[nH]c4ccccc34)CC2)cc1 (stereo not given) | -0.77 |  |
| CCC(=O)N1CCN(c2ccc(Cl)cc2NC(=O)c2ccc3c(c2)OCCO3)CC1 |  | inactive |
| COc1ccc(N2CCN(C(=O)C3CCCN(c4ncnc5c4nc4n5CCCCC4)C3)CC2)cc1 (stereo not given) | -1.48 |  |
| O=C(c1ccoc1)N1CCC2(CC1)Oc1ccc(F)cc1C(=O)C21CC(c2ccccc2)=NO1 (stereo not given) | 105 |  |
| COc1cc(OC)c2c(-c3ccccc3)cc(=O)oc2c1C(CCN1CCCC(C)C1)c1ccc(N(C)C)cc1 (stereo not given) | -0.53 |  |
| CC(C)C(=O)N1CCC2(CC1)Oc1ccc(F)cc1C(=O)C21CC(c2ccc(Cl)cc2)=NO1 (stereo not given) | 133 |  |
| O=C(c1ccc2c(c1)OCO2)N1CCC2(CC1)Oc1ccc(F)cc1C(=O)C21CC(c2ccc(Cl)cc2)=NO1 (stereo not given) | 30.5 |  |
| COc1cccc(N2CCN(C(=O)C3CCCN(c4ncnc5c4nc4n5CCCCC4)C3)CC2)c1 (stereo not given) | -0.35 |  |
| CC1CN(c2nc3ccccc3nc2C(C#N)C(=O)NCc2ccc3c(c2)OCO3)CC(C)O1 (stereo not given) |  | inactive |
| COc1ccc2sc(-c3ccccc3OC)c(-c3ccc(OCCN(C)C)cc3)c2c1 | 307 |  |
| CCCCCCCCCC[N+](C)(C)CC/C=C1/c2ccccc2Sc2ccc(Cl)cc21 | 405 |  |
| C[C@@]12C(=O)Nc3ccc(Cl)cc3C(=O)N1[C@H]1c3cc(Cl)ccc3OC[C@@H]1[C@@H]2c1ccccc1 | -0.59 |  |
| Cc1ccc(O)c(C(=O)c2cnc3c(c2)CN(C)C(=O)N3)c1 | 0.89 |  |
| CCCCN1Cc2cc(C(=O)c3cc(F)ccc3O)cnc2NC1=O |  | inactive |
| COc1ccc(C2CC(c3ccccc3)=NN2c2ccc(S(N)(=O)=O)cc2)cc1 (stereo not given) | -1.14 |  |
| CN1Cc2cc(C(=O)c3ccccc3O)cnc2NC1=O | -1.55 |  |
| CCCCNC(=O)C1CCC(CNc2nc(=S)[nH]c3ccccc23)CC1 (stereo not given) | 1.33 |  |
| O=C(CSc1nnc(Cc2cccs2)n1Cc1ccco1)Nc1ccc(Br)cc1 | -1.48 |  |
| Cc1cc(C(=O)NC2CC(C)(C)Cc3c2cnn3-c2ccc(F)cc2)no1 (stereo not given) | -1.32 |  |
| COc1ccc(CCOC(=O)c2ccc(N)c([N+](=O)[O-])c2)cc1 | -0.87 |  |
| Cc1ccc(-c2c[n+](CC(=O)N3c4ccccc4Sc4ccccc43)c3n2CCC3)cc1 | -1.07 |  |
| O=C(C1CCCN(c2ncnc3c2nc2n3CCCCC2)C1)N1CCN(c2ccccc2F)CC1 (stereo not given) | -1.04 |  |
| COc1ccccc1C(=O)OCCc1ccccc1 | -0.58 |  |
| Cc1ccc(N2CCN(C(=O)C3CCCN(c4ncnc5c4nc4n5CCCCC4)C3)CC2)c(C)c1 (stereo not given) | -0.58 |  |
| N#CC(C(=O)NCc1ccccc1)c1nc2ccccc2nc1N1CCCC1 (stereo not given) | -0.29 |  |
| NC1=NC[C@H](Cc2ccc(O)cc2)N1CCCCC1CCCCC1 | -0.18 |  |
| COc1ncccc1C(=O)NC1CCCc2c1cnn2-c1cc(C)cc(C)c1 (stereo not given) | -0.48 |  |
| COc1ccc(CN2C(=O)C(C)Nc3ncnc(N4CCN(c5ccccc5)CC4)c32)cc1 (stereo not given) | -0.25 |  |
| O=C(C1CCC(CNc2nc(=S)[nH]c3ccccc23)CC1)N1CCN(c2ccc(F)cc2)CC1 (stereo not given) | -1.48 |  |
| Cc1cc(C)c2sc(N(CCCN(C)C)C(=O)c3ccc(Br)s3)nc2c1 | 68.6 |  |
